Screening data: PubChem, Johns Hopkins Ion Channel Center
Kir21 block – inhibitors of mouse Kir2.1 inward-rectifier potassium channel; B-score at 10 µM; 310,000 tested, 0.85% active; HEK293-Kir2.1, FluxOR thallium flux fluorescence; hits give low values;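 active = fluorescence ratio B-score at or below minus 3 SD of library scores, with starting-brightness B-score within 2 SD, cut at about -4.2 in these data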;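 also: channel flux triggered by added potassium and thallium sulfate stimulus; B-score of peak minus minimum fluorescence over baseline after thallium stimulus; more negative B-score means stronger Kir2.1 block with less thallium influx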
TMEM16A act – TMEM16A chloride channel activators or potentiators, primary screen, cell-based, HTS. HEK293 TMEM16A/YFP-H148Q/I152L, iodide quench fluorescence; hits give low values. Anoctamin-1 (Mus musculus), Q8BHY3. B-score at 10 µM. AID 623877, 2012. 340,000 tested, 0.3% active;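 active = fluorescence-ratio B-score plate-corrected deviation score at least 3 library SD below zero, with starting fluorescence score within 5 deviations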;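 also: channel opened by trigger with iodide after compound preincubation; score built on the fluorescence ratio of max minus min over baseline; more negative score means more quench and so TMEM16A activation or potentiation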
Target sequence (Q8BHY3 whole entry, looked up): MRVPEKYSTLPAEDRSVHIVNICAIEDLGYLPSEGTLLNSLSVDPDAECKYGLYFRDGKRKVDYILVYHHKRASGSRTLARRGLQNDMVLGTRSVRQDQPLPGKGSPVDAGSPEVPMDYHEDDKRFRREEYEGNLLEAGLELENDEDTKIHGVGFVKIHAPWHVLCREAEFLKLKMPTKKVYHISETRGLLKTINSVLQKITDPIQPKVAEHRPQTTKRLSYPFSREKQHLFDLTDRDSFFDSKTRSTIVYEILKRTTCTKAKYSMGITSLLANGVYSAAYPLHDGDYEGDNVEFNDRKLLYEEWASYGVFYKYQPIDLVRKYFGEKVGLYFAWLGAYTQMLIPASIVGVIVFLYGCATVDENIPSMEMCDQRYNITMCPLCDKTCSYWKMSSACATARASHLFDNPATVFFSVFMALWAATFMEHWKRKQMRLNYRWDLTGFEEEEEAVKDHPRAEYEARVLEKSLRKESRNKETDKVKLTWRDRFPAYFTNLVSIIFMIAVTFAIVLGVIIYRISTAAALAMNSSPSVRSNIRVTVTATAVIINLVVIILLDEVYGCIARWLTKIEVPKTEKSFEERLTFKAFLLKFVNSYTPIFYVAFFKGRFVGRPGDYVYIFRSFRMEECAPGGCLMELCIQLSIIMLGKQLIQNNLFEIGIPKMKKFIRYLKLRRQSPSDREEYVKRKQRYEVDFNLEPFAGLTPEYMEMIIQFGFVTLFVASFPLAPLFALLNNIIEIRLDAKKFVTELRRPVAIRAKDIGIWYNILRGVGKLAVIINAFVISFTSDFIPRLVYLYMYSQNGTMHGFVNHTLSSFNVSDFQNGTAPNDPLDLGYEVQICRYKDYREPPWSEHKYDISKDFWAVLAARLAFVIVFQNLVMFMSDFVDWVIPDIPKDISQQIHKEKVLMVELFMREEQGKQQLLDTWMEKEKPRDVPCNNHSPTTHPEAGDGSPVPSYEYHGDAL
TMEM16A inh – TMEM16A chloride channel inhibitors, primary screen, cell-based, HTS; HEK293 TMEM16A/YFP iodide influx fluorescence, ionomycin; AID 588511, 2011; 310,000 tested, 1.2% active; normalized B-score (activity score, 25-100; higher = stronger inhibition) at 10 µM;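 active = ratio plate-corrected score three or more library SD toward inhibition, starting fluorescence score within five deviations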;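 also: score derived from kinetic fluorescence span divided by baseline fluorescence per well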
KCNK3 block – human KCNK3 channel inhibitors, primary screen, CHO cells, FluxOR thallium flux, B-score; FluxOR fluorescence; hits give low values; B-score at 10 µM; 340,000 tested, 0.84% active;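 active = B-score under library mean minus 4 SD, starting fluorescence ratio at most library mean plus 5 SD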;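 also: more negative B-score means stronger inhibition of thallium flux through KCNK3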
KCNK9 inh – KCNK9 potassium channel inhibitors, primary screen, HEK293 cells, thallium flux; FluxOR thallium flux fluorescence; hits give low values; B-score at 10 µM; 310,000 tested, 1.2% active;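 active = ratio B-score over 3 SD below the library mean, with starting fluorescence within 5 SD of its mean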;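 also: negative B-score means less thallium flux so channel inhibition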
KCNK9 inh conf – KCNK9 potassium channel inhibitors, confirmation, HEK293 cells, thallium flux, duplicate | shares compounds with KCNK9 inh | FluxOR thallium flux fluorescence | inhibition, % at 10 µM | 4,900 tested, 43% active | AID 492992, 2010;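 active = thallium signal inhibited by more than 5 SD of the compound-free buffer control wells, on both duplicate plates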
Kir21 sel – mouse Kir2.1 channel inhibition, confirmation, selectivity assay for KCNK9 modulator project, cell-based, HEK293, thallium flux; shares compounds with KCNK9 inh; Kir2.1 cells, FluxOR thallium flux fluorescence; inhibition, % at 10 µM; 4,900 tested, 4% active;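 active = thallium signal drop more than 5 SD beyond the mean of the no-compound control wells, seen in both duplicate plates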;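 also: signal is fluorescence rise after thallium addition divided by baseline fluorescence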
KCNK9 uninduced – thallium flux in non-induced HEK293 cells, confirmation, counter-screen for KCNK9 inhibitor project, cell-based, second counter screen, non-induced KCNK9-HEK293; shares compounds with KCNK9 inh; FluxOR thallium flux; inhibition, % at 10 µM; 4,900 tested, 40% active;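 active = thallium signal drop beyond 5 SD of the untreated control mean, on both duplicate plates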
Of the large screens only hits and unclear results are named; the others gave an inactive call (follow-up assays come after a bar, where shown). Sampled rows, rich in hits. Any-hit rate of the full collection: about 3.5%.

O=C(O)CN1C(=O)/C(=C\c2cc([N+](=O)[O-])ccc2OCc2ccccc2Cl)SC1=S	none | KCNK9 inh conf inactive | Kir21 sel inactive | KCNK9 uninduced inactive
COc1cccc(NC(=S)N/N=C2/CCCCc3ccccc32)c1	none (no result: TMEM16A inh) | KCNK9 inh conf inactive | Kir21 sel inactive | KCNK9 uninduced inactive
CCN(CC)c1ccc(/C=N/OCC(=O)N2CCCc3ccccc32)cc1	none | KCNK9 inh conf inactive | Kir21 sel inactive | KCNK9 uninduced inactive
c1ccc(OCCOc2ccccc2-c2nnco2)cc1	KCNK9 inh -8.4 | KCNK9 inh conf inactive | Kir21 sel inactive | KCNK9 uninduced 28%
O=C(NCc1ccco1)c1ccc2c(c1)N(Cc1ccccc1)C(=O)CS2	none | KCNK9 inh conf inactive | Kir21 sel inactive | KCNK9 uninduced inactive
O=C1c2ccccc2S(=O)(=O)c2cc(C(=O)N3CCN(C(=O)c4ccccc4)CC3)ccc21	none
O=C(NCC1CCCO1)c1ccc(Cl)c(S(=O)(=O)N2CCOCC2)c1 (configuration not stated)	none
C=CCN1C(=O)C(Cc2ccccc2)S/C1=N/N=C/c1cccs1 (configuration not stated)	none | KCNK9 inh conf inactive | Kir21 sel inactive | KCNK9 uninduced inactive
O=S(=O)(c1ccc(Cl)c(NC(=S)Nc2ccccc2N2CCOCC2)c1)N1CCOCC1	none
CCCC(=O)Nc1nc(C)c(-c2csc(Nc3cc(OC)ccc3OC)n2)s1	KCNK9 inh -17 | KCNK9 inh conf inactive | Kir21 sel inactive | KCNK9 uninduced inactive
OC[C@H]1O[C@H](OC[C@H]2OC(O)[C@H](O)[C@@H](O)[C@@H]2O)[C@H](O)[C@@H](O)[C@@H]1O (some centres not stated)	none (no result: Kir21 block, KCNK9 inh)
O=C(Nc1cccc(Cl)c1N1CCCC1)c1ccco1	KCNK9 inh -9.93 | KCNK9 inh conf inactive | Kir21 sel inactive | KCNK9 uninduced 29.0%
COc1ccc(CCNC(=O)c2cc3c(=O)n(C)c4ccccc4c3n2C)c(OC)c1	none | KCNK9 inh conf inactive | Kir21 sel inactive | KCNK9 uninduced inactive
Cc1ccc(NC(=O)CN2C(=O)S/C(=C/c3ccc(O)c([N+](=O)[O-])c3)C2=O)cc1C	none (no result: Kir21 block, TMEM16A inh, KCNK9 inh)
Cc1ccc2c(c1)N(C(=O)c1ccco1)C(C)(C)c1ssc(=S)c1-2	KCNK9 inh -8.3 | KCNK9 inh conf 38% | Kir21 sel inactive | KCNK9 uninduced 30%
CCn1nccc1C(=O)Nc1ccc(Cl)cn1	none
Cc1ccc(NS(=O)(=O)c2c(C)noc2C)cc1	none
CC1(CCC(=O)N2CCCC(Nc3ccc(F)cc3)C2)CC1 (configuration not stated)	Kir21 block -6.1 | KCNK9 inh conf inactive | Kir21 sel inactive | KCNK9 uninduced inactive
CCCCN(C(=O)c1cccc2c(=O)c(C)c(-c3ccccc3)oc12)c1ccccc1	KCNK9 inh -10 (no result: TMEM16A inh) | KCNK9 inh conf 40% | Kir21 sel inactive | KCNK9 uninduced 34%
O=C(NNC(=O)c1cc(-c2cccnc2)nc2ccccc12)Nc1ccc(Cl)cc1	none
Cc1nc2ccc(NC(=O)c3ccc([N+](=O)[O-])cc3)cc2s1	none | KCNK9 inh conf inactive | Kir21 sel inactive | KCNK9 uninduced inactive
Cc1cc2cc(CN(Cc3cccs3)C(c3nnnn3C(C)(C)C)C(C)C)c3nnnn3c2cc1C (configuration not stated)	KCNK9 inh -9.8 (no result: TMEM16A inh) | KCNK9 inh conf 59% | Kir21 sel inactive | KCNK9 uninduced 49%
Cc1ccc(CN2CCSc3ccc(C(=O)NC4CCCC4)cc32)cc1	KCNK9 inh -11 | KCNK9 inh conf 52% | Kir21 sel inactive | KCNK9 uninduced 31%
CC(C)c1[nH]nc2c1C1(CCN(Cc3ccccc3)CC1)C(C#N)=C(N)O2	none
COc1ccccc1/C=C1\N=C(C(C)(C)C)OC1=O	none
COc1ccc(Oc2ccc(C(F)(F)F)cc2NC(=O)c2ccc(F)cc2)cc1	none | KCNK9 inh conf inactive | Kir21 sel inactive | KCNK9 uninduced inactive
N#Cc1ccc(-c2ccccc2)nc1SCC(=O)c1cccc(Cl)c1	KCNK9 inh -8.7 | KCNK9 inh conf 34% | Kir21 sel inactive | KCNK9 uninduced 46%
O=C(Cc1ccc(Br)cc1)OCC(=O)N1CCOCC1	none (no result: Kir21 block, TMEM16A inh, KCNK9 inh)
Cc1nc2ccccc2n1-c1ccccc1	none
Cc1cccc(OCCOC(=O)C2CCN(S(=O)(=O)c3ccc(C)c(C)c3)CC2)c1	none | KCNK9 inh conf inactive | Kir21 sel inactive | KCNK9 uninduced inactive
Cc1cc(C)c(S(=O)(=O)c2c(C)cccc2C)c(OCC(C)C)n1	KCNK9 inh -9.9 | KCNK9 inh conf 59% | Kir21 sel inactive | KCNK9 uninduced 42%
O=C1Nc2ccc(Cl)cc2C(C#CC2CC2)(C(F)(F)F)O1 (configuration not stated)	KCNK9 inh -8.2 | KCNK9 inh conf 48% | Kir21 sel inactive | KCNK9 uninduced 46%
C#CCOc1ccc(/C=C2/C(=O)NN(c3ccc(F)cc3)C2=O)cc1OC	none
O=C(c1cccc(C(F)(F)F)c1)N(c1ccccn1)C1CCCCC1	none
Cc1cc(C(=O)N2CCCC(N3CCN(c4cccc(C(F)(F)F)c4)CC3)C2)nn1C (configuration not stated)	none | KCNK9 inh conf inactive | Kir21 sel inactive | KCNK9 uninduced inactive
CN1CCN(c2ccccc2NC(=O)COc2ccc(Cl)cc2)CC1	none
CCN1CCN(CCNC(=O)CCc2c(C)c3c(C)nn(-c4ccccc4)c3n(C)c2=O)CC1	none
NC(=O)C1CCCN(CC(O)COCc2ccc(Cl)cc2)C1 (configuration not stated)	none
CCOc1ccc2oc(C(=O)NCc3ccccc3CN3CCCC3)c(C)c2c1	none (no result: Kir21 block, TMEM16A inh, KCNK9 inh)
O=C(c1ccco1)N1CCN(CCCCOc2cccc3ccccc23)CC1	none
COC(=O)c1sccc1NC(=S)N1CCCCC1C (configuration not stated)	none | KCNK9 inh conf inactive | Kir21 sel inactive | KCNK9 uninduced inactive
